# From PubChem BioAssay
# sEH activator – activators of human soluble epoxide hydrolase. P34913. purified human sEH enzymatic activity, activator screen. activation, % at 2 µM. hit rate 0.04% among 91,000. AID 717; in the data active = activation above about 37%
# Target sequence (P34913 whole entry, looked up): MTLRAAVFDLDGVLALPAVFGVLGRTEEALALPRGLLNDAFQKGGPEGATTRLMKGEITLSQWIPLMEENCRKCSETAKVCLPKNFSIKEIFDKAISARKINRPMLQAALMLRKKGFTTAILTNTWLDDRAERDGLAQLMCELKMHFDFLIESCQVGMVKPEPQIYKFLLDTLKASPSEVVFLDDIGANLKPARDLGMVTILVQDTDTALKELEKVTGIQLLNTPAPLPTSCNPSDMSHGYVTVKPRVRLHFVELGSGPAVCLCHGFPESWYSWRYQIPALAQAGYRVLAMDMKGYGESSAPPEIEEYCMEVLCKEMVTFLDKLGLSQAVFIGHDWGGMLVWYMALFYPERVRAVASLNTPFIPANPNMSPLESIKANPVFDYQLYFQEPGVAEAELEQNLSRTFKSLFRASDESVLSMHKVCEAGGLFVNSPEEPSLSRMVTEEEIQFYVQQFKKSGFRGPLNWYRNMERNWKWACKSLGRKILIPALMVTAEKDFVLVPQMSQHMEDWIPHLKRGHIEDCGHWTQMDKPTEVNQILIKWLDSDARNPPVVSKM
# Cav32 inh – blocks human Cav3.2 T-type calcium channel; O95180; Cav3.2-expressing cells, Fluo-4 calcium fluorescence FDSS; hits give low values; B-score at 10 µM; hit rate 4% among 100,000; AID 449739;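 active = single-dose well whose peak fluorescence ratio is a statistical outlier from its plate by either plate-standardised score or position-corrected B-score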
# sEH inh – blocks human soluble epoxide hydrolase activity | inhibition, % at 2 µM | recombinant human sEH enzymatic activity assay | P34913 | hit rate 0.34% among 91,000; in the data active = inhibition above about 80%
# PostGolgi ctrl – inhibits growth of the yeast control strain. efflux-deficient yeast background strain, growth absorbance A615, 16 h. inhibition, % at 10 µM. hit rate 5% among 98,000
# PostGolgi yeast – growth inhibition of a yeast mutant, post-Golgi transport screen; inhibition, % at 10 µM; hit rate 0.9% among 98,000; post-Golgi transport phenotypic cell assay; AID 739;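 note: yeast cells grown in 1536-well plates; yeast grown about 18 h at 30C before absorbance read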
# An asterisk follows results filed as active; x = not tested or not shown. Rows were chosen to be rich in hits. Some 7.8% of all compounds tested hit in one or more screens of this group. Cut-off read from the data, not from the text of the source, unless noted: active = inhibition above about 30%; inactive = the rest.
SMILES,sEH activator,Cav32 inh,sEH inh,PostGolgi ctrl,PostGolgi yeast
CC(C)(C)CC(=O)Nc1nnc(C(F)(F)F)s1,-7.7,-0.969,9.9,x,x
Cc1nn(C)c(C)c1/C=N/O,-7.3,-0.0811,6.3,13.9,2.5
Cc1ccc(SCC(=O)NC(=O)NCc2ccco2)cc1C,8.4,-6.61*,-5.3,12.3,4.7
COc1cccc(C(=O)Nc2cc(=O)n(C)c(=O)n2C)c1,x,0.468,x,x,x
CS(=O)(=O)N1CCN(C(=O)NC23CC4CC(CC(C4)C2)C3)CC1,-79.3,0.46,79.9,6.4,0.5
O=C(Nc1ccc(F)cc1)N1CCN(c2ccc3nnc(-c4ccc(F)cc4)n3n2)CC1,-23.4,1.31,23.9,1.1,6.8
O=C(CN1CCN(c2ccccc2)CC1)Nc1ccc(Oc2ccccc2)cc1,-10.8,-1.68,9.1,41.7*,3.7
c1ccc(SCc2nc3ccccc3[nH]2)nc1,-3.0,0.716,5.3,-4.6,-1.1
CCN(CC)c1ccc(/C=C2/C(=O)N(c3ccc([N+](=O)[O-])cc3)N=C2N2CCOCC2)cc1,35.9,x,-32.1,33.6*,-1.8
COC(=O)c1[nH]c2cccc(OC)c2c1NC(=O)CCN1CCN(c2cccc(Cl)c2)CC1,114.4*,0.0578,-113.1,-5.3,-1.7
O=[N+]([O-])c1cc(S(=O)(=O)Nc2cccc(C(F)(F)F)c2)ccc1-n1nnc2ccccc21,8.1,-5.59*,-9.0,10.6,-3.7
COc1ccc(NC(=O)N2CCN(c3nc(-c4cccc(OC)c4)cs3)CC2)cc1,-17.0,-1.74,15.3,41.5*,-16.9
CC(C)c1nc(SCc2c(F)cccc2Cl)c2c(=O)n(C)c(=O)n(C)c2n1,x,-1.95,x,11.8,1.3
Cc1cc(C)cc(Nc2ncc3c(n2)CCCC3=O)c1,7.1,0.702,-8.5,33.4*,9.3
CCc1nnc(NC(=O)c2cccc(S(=O)(=O)N(C)c3ccccc3)c2)s1,-6.8,x,4.0,17.0,-10.2
O=[N+]([O-])c1cccc(-c2nc(-c3cccs3)c(-c3cccs3)[nH]2)c1,-2.9,0.0535,3.3,16.5,-3.6
Cc1cc2oc(=O)cc(CN3CCc4ccccc43)c2cc1Cl,-6.4,-5.25*,6.0,35.9*,-0.7
CCOC(=O)c1c(-c2ccccc2)nnn1-c1nc(OCC)nc(N2CCCCC2)n1,x,-7.63*,x,7.2,1.0
Cc1ccc(Nc2nc(N)nc(CN3CCN(Cc4ccc5c(c4)OCO5)CC3)n2)cc1Cl,8.6,-5.19*,-10.5,-5.2,6.1
O=C(NCCCNCc1ccccc1)c1ccccn1,x,0.555,x,36.1*,4.8
O=C(Oc1ccc(-c2nnco2)cc1)N(c1ccccc1)c1ccccc1,0.6,-1.94,-1.3,25.8,-5.0
CCOC(=O)c1c(C)[nH]c(C(=O)OCC(=O)N2c3ccccc3CC2C)c1C (centres undefined),-1.9,-0.021,1.4,-5.1,-7.9
CC(=O)c1ccc2c3c(cccc13)C(=O)N(c1c(C)nn(C)c1C)C2=O,8.3,0.0253,-4.3,-8.5,-6.3
Cc1nn(Cc2ccccc2)c(C)c1NC(=O)c1noc2c1CCc1ccccc1-2,8.3,-6.26*,-10.0,17.6,-10.8
O=C(Nc1nnc(SCc2ccc(F)cc2)s1)C1Cc2ccccc2CN1C(=O)c1ccco1 (centres undefined),x,-5.65*,x,2.4,-8.4
SMILES,sEH activator,Cav32 inh,sEH inh,PostGolgi ctrl,PostGolgi yeast
Cc1ccccc1Cn1c(=N)n(CC(=O)c2ccco2)c2ccccc21,7.9,-4.24*,-9.7,6.5,-0.8
O=C(Nc1ccc(F)cc1)c1cc(S(=O)(=O)Nc2ccc(F)cc2)cs1,-5.5,-5.76*,8.1,7.0,24.9
Cn1nc(C(F)(F)F)c(C(=O)Nc2ccc(F)cc2F)c1Sc1ccc(C(F)(F)F)cc1,2.2,1.49,-0.4,-4.7,-9.7
O=C(Cc1cccs1)N(Cc1ccco1)C1(C(=O)NC2CCCC2)CCCCC1,x,-5.16*,x,26.4,10.3
Cc1cc(C)nc(Nc2nc(C)c3cc4c(cc3n2)OCO4)n1,-2.1,0.0161,2.2,36.0*,-2.2
COc1ccc(-n2c(-c3ccccc3)cc3c2CCCC3=O)cc1,5.5,-0.118,-2.7,67.9*,9.7
CCC(=O)Nc1ccc(NC(=O)C23CC4CC(CC(C4)C2)C3)cn1,-3.2,0.465,1.6,3.9,1.5
CCn1cc(C(=O)OCC(=O)OC2CC(C)CCC2C(C)C)c(=O)c2ccc(C)nc21 (centres undefined),17.1,-6.38*,-13.7,15.3,-8.2
O=C1CC(c2cccs2)CC2=C1C(c1ccccc1)n1ncnc1N2 (centres undefined),-2.3,1.22,2.6,10.0,1.1
CCNC(=O)COc1ccc2ccccc2c1,-8.6,0.658,8.7,1.4,6.0
O=C(N/N=C/c1c[nH]c2ccc(Br)cc12)c1ccn(Cc2ccc(Cl)cc2)n1,5.0,x,-2.7,56.5*,3.3
Cc1ccc(CSc2nnc(-c3ccncc3)n2CC2CCCO2)cc1 (centres undefined),13.7,0.641,-13.1,10.7,14.1
O=C(NC(NC(=S)Nc1ccc(Cl)cc1Cl)C(Cl)(Cl)Cl)c1cccc([N+](=O)[O-])c1 (centres undefined),-7.4,-4.92*,5.5,9.3,4.2
CC(OC(=O)CN(C)S(=O)(=O)c1ccc(Cl)cc1)C(=O)Nc1cccc(Cl)c1 (centres undefined),-6.6,-6.59*,5.0,20.0,0.6
O=C(CN1C(=O)NC2(CCCCCCC2)C1=O)NC(=O)NCc1ccco1,12.7,-0.388,-14.2,38.5*,8.5
Cc1ccc(-c2ccc(/C=N/c3ncn[nH]3)o2)cc1Cl,-2.5,-6.74*,7.4,34.5*,-4.5
C=CCNC(=O)C(C#N)c1nc2ccccc2nc1N1CCN(Cc2ccccc2)CC1 (centres undefined),-8.6,0.161,9.7,-0.3,14.9
CCCn1c(Cc2ccccc2)nnc1SCC(=O)N1CCOCC1,23.3,0.333,-26.6,30.1*,6.4
Cn1c(=O)c2c(nc(N3CCc4ccccc4C3)n2Cc2ccc(Br)cc2)n(C)c1=O,-1.6,-0.411,2.7,26.8,-4.6
CCCSC1=C(C#N)C(c2cccs2)C(C(=O)Nc2ccccc2)=C(C)N1 (centres undefined),1.6,-2.69*,3.3,x,x
CSc1ncc(Cl)c(C(=O)C(C#N)c2nc3c(C)cc(C)cc3c(=O)[nH]2)n1 (centres undefined),x,-7.05*,x,21.9,-2.1
COc1ccc(Cl)cc1C(=O)NNC(=S)NC(=O)c1cc(-c2ccccc2)nc2ccccc12,-8.8,x,11.3,17.4,-7.4
Cc1cc(C(=O)OCC(=O)Nc2cc(S(=O)(=O)N3CCOCC3)ccc2Cl)c(C)o1,5.4,-0.0639,-7.3,0.0,-6.5
COc1cc(OC)cc(OCC(O)Cn2ccnc2)c1 (centres undefined),x,-0.172,x,9.1,-1.9
O=C(N/C(=N\O)c1ccccc1)Nc1ccc(Cl)cc1,-13.2,-4.98*,12.6,1.4,4.1
SMILES,sEH activator,Cav32 inh,sEH inh,PostGolgi ctrl,PostGolgi yeast
COCCCNC(=O)c1cccc(C(=O)NCCCOC)c1,x,0.803,x,41.4*,-2.3
O=C(O)C1C2CCC(O2)C1C(=O)NCCC1=CCCCC1 (centres undefined),6.0,0.36,-6.7,30.4*,-2.1
CCC1(C)Cc2c(sc3c2c2ncnn2c2nnc(SCC(=O)NCc4ccco4)n32)CO1 (centres undefined),x,3.73*,x,5.9,-5.6
Cc1ccc(Cl)cc1N1CCN(C(=O)c2cn(C)c(=O)c3c2c2ccccc2n3C)CC1,-4.8,-1.3,6.0,56.6*,3.7
CC1(C)CC(c2csc(N)n2)CCO1 (centres undefined),-17.9,0.582,18.2,0.3,9.0
O=C(NCc1ccncc1)C(F)(F)C(F)(F)C(=O)NCc1ccncc1,4.5,-0.181,-4.2,-0.6,-3.5
